Bioassay records from PubChem BioAssay.
The entries come from a sample that favours hits as a whole.
VACV E9 pol inh – blocks vaccinia virus processive DNA synthesis. in vitro processive DNA synthesis, absorbance read-out; stronger effect = lower value. normalized absorbance, % (no concentration beside the values). hit rate 0.94% among 46,000. AID 493162; in the data active = normalized absorbance mostly below about 85%, no sharp cut-off; inactive = mostly above about 86%
Active calls of the source: *.

SMILES	VACV E9 pol inh
C=CCn1c(=O)[nH]c2ccccc21	100.2
O=C(/C=N/O)Nc1ccccc1C(=O)O	94.2
Cc1nc(SC(C)C(=O)O)[nH]c(=O)c1Oc1ccccc1 (configuration not stated)	100.4
CC1CCN(CCCNC(=O)C2(S(=O)(=O)c3ccc(Cl)cc3)CC2)CC1	99.1
CN1CCc2nc(SCC(=O)Nc3ccccc3OC(F)(F)F)c(C#N)cc2C1	100.3
CCOC(=O)c1sc2ncn(/N=C/c3ccc4c(c3)OCCO4)c(=O)c2c1C	101.3
O=C(Nc1ccccc1)Nc1ccc(Br)cc1	100.4
CCOc1ccccc1N(C)C(=O)COc1cc(=O)n(C)c2ccccc12	88.5
Cc1ccc(Nc2nc(N3CC(C)OC(C)C3)nc3c2cnn3C)cc1Cl (configuration not stated)	97.0
CCOC(=O)c1cc(-c2ccccc2)n(-c2cccc(C(=O)N3CCCC3)c2)c1C	78.2
COc1ccccc1CNCC(O)Cn1c2ccccc2c2ccccc21 (configuration not stated)	111.5
CCn1cc(C(=O)O)c(=O)c2cc(F)c(N3CCNCC3)cc21	76.9*
CN(C)c1ccc(C(=NO)c2ccc(N(C)C)cc2)cc1	99.9
COc1ccc2c(C)cc3nncn3c2c1	77.7*
COc1ccc(/C=c2\[nH]c(=O)/c(=C\c3ccc(OC)cc3)[nH]c2=O)cc1	97.5
[O-][n+]1ccccc1SC/C=C/c1ccccc1	97.5
O=C(CN1C(=O)c2ccccc2S1(=O)=O)N1CCCC1	105.9
Cc1ccc2oc(-c3ccccc3)c(C(=O)O)c(=O)c2c1	87.4
N#CC1=C(N=Cc2cc(Cl)cc(Cl)c2O)CCC1	83.0*
CC(C(=O)OCC(=O)n1c2c(c3ccccc31)CCCC2)N1C(=O)c2ccccc2C1=O (configuration not stated)	99.2
O=C(c1ccco1)N1CCC(N(CCc2ccccc2)Cc2ccccc2)CC1	107.0
CCN1CN=C(SCc2cccc(C#N)c2)NC1	68.7
Oc1ccc(N=Cc2ccccc2)cc1-c1nc2ccccc2s1	83.7*
CCn1c2ccccc2c2cc(C=Nc3ccc(C)cc3O)ccc21	90.7
O=C(CSC1=NCCc2ccccc21)c1ccccc1Cl	87.0
SMILES	VACV E9 pol inh
CCCN(CCC)S(=O)(=O)c1ccc(C(=O)Nc2cc(C(F)(F)F)ccc2Cl)cc1	103.9
COc1cc(Br)cc(C=Nc2ccccc2)c1O	110.8
OC(CN1CCNCC1)Cn1c2ccc(Br)cc2c2cc(Br)ccc21 (configuration not stated)	31.4*
CC1(C)NC(=O)N(CC(O)Cn2c3ccccc3c3ccccc32)C1=O (configuration not stated)	100.3
O=C(NCc1ccco1)c1ccc(Cn2c(=S)[nH]c3ccc(Br)cc3c2=O)cc1	100.4
Cc1ccc(S(=O)(=O)N(C)C(C)C(O)c2ccccc2)cc1 (configuration not stated)	106.1
CCN1CCN(CCCNC(=O)c2cc3cc4ccc(Cl)cc4nc3o2)CC1	93.5
COC(=O)C(C(=O)OC)C(Nc1ccccc1)c1ccccc1 (configuration not stated)	20.0*
CC1Cc2cc(S(=O)(=O)N(C)CC(=O)N3CCOCC3)ccc2N1C(=O)C1CC1 (configuration not stated)	97.6
Cc1cc(C)c(COC(=O)c2nonc2N)c(C)c1	100.3
Cc1c(N=Cc2cc(Br)cc(Br)c2O)cccc1C(=O)O	44.9*
CCOC(=O)c1cc(NC(=O)Nc2ccc(C)cc2C)c(C)nc1C	98.4
O=C(SC1=NCCc2ccccc21)c1ccccc1	96.7
O=C(O)c1cc2oc3ccccc3c3ccccc3oc2cc1C(=O)Nc1ccc(F)cc1	99.4
CC1CCCCN1C(=O)NC1(C(F)(F)F)Oc2ccccc2O1 (configuration not stated)	95.9
CC(C)Nc1nc(-c2ccccc2)nc2ccccc12	100.8
Cc1cccc2nc(CSC(=S)NCc3cccnc3)cn12	72.2*
CCOC(=O)CSc1ncnc2c1oc1ccccc12	91.5
O=C(COc1ccc(Oc2ccccc2)cc1)NCCCn1ccnc1	99.1
CC1(C)CC(=O)C2=C(C1)Nc1[nH]c(=S)[nH]c(=O)c1C2c1cccs1 (configuration not stated)	99.6
O=C1C2C3C=CC(C3)C2C(=O)N1C1CCS(=O)(=O)C1 (configuration not stated)	99.4
O=C(CCN1N=C(c2ccccc2)CCC1=O)Nc1cccc(C(F)(F)F)c1	76.2
CCOC(=O)c1c(C)n(C)c2ccc(OCCN(C)C)cc12	65.1*
Oc1c(Cl)cc(Cl)cc1/C=N/c1nc2c(s1)CCCC2	97.1
Cc1ccccc1N=Cc1c(O)[nH]c2ccccc12	99.6
SMILES	VACV E9 pol inh
C=C(C)Cn1c(-c2cccs2)nc2ccccc21	112.9
COc1ccc(CNc2ncn[nH]2)cc1OC	82.0*
CO/N=C(/C(=O)NC1C(=O)N2C(C(=O)O)=C(COC(N)=O)CSC12)c1ccco1 (configuration not stated)	95.1
NNc1ccc(Cl)c(Cl)c1	85.1
Cc1cc(Nc2ccccc2)nc(Nc2ccccc2)n1	100.0
CCSC1=C(C#N)C(=O)NC(CO)S1 (configuration not stated)	95.7
CC1=CC(C)(C)c2ccccc2N1Cc1ccccc1	103.8
CCOc1ccc(OCCC(=O)O)cc1	99.2
CC1(C)CC(NC(=O)c2ccc(C(=O)c3ccccc3)o2)CC(C)(C)N1	99.9
Cc1ccc(/C=C2/SC(=O)NC2=S)o1	74.6*
O=C(SCc1ccco1)c1c(Cl)nc2ccccn12	79.3
COc1ccc(C(=O)CNC2=NCCC2)cc1	96.3
Cc1ccc(S(=O)(=O)c2ccc(NN)cc2)cc1	95.0
CC(C)OC(=O)c1ccc2[nH]c3c(c2c1)CCCC3	103.3
CCN1CCCC1CNC(=O)c1ccc2c(c1)sc1nc(-c3cccc(OC)c3)cn12 (configuration not stated)	46.9*
CCn1c2ccccc2c2cc(N)ccc21	92.3
Cc1ccc(NC(=O)COC(=O)c2cccs2)c(C)c1	95.3
Cc1ccc(Nc2ccc(C)cc2)cc1	99.7
CCOC(=O)Cc1sc(Nc2ccccn2)nc1-c1ccccc1	94.6
CCOc1ccc(-c2nc3ccc(-c4nc5ccc(N6CCN(C)CC6)cc5[nH]4)cc3[nH]2)cc1	22.6*
Cc1c(O)ccc(-c2n[nH]c(C(F)(F)F)c2Oc2ccccc2)c1O	93.0
Nn1c(CSCc2ccccc2)nnc1CSCc1ccccc1	97.9
CCOC(=O)CCc1c(CC(=O)OCC)c[nH]c1/C=N/O	31.1*
CCOC(=O)COc1ccc(-c2nn[nH]n2)cc1	104.9
O=C(OCC(=O)N1CCCC1)c1ccccc1Cc1ccccc1	96.4
SMILES	VACV E9 pol inh
O=C(O)c1ccccc1SCC(=O)N1CCCC1	89.9
CN(C)CCNc1cc(-c2ccncc2)nc2ccccc12	62.7
CCc1c(C)c2cc3c(C)coc3cc2oc1=O	98.8
CCN(CC)CCOc1ccc(/C(C)=N\O)cc1	100.5
Cc1cc(N)cc2[nH]c(-c3ccc(N)cc3)nc12	59.5*
N#CC(C#N)=C1CCN(c2ncc(C(F)(F)F)cc2Cl)CC1	92.7
OC(CN1CCNCC1)Cn1c2ccccc2c2cc(Br)ccc21 (configuration not stated)	55.8*
COc1ccc(-c2noc(-c3ccc(Cl)c(Cl)c3)n2)cc1	100.3
CCNc1cc(N(C)C)c2noc3c2c1C(=O)c1ccccc1-3	72.4
Cc1csc2c(N3CCN(C(=O)NC(C)(C)C)CC3)ncnc12	60.3*
O=C1CC(c2ccccc2)SC(c2ccccc2)C1 (configuration not stated)	100.2
Cc1cccc(N(Cc2cc(=O)n3ccccc3n2)C2=NC3CS(=O)(=O)CC3S2)c1 (configuration not stated)	101.4
O=C(O)CNC(=O)C1CCCCC1	103.0
Cc1ccc(/C=C2\SC(=O)NC2=O)o1	83.0
CC[n+]1c(-c2ccccc2)c2cc(N)ccc2c2ccc(N)cc21	12.0*
